Experimental data: ChEMBL document CHEMBL1157539, “Thousands of chemical starting points for antimalarial lead identification” (Nature, 2010)

These compounds were tested on Plasmodium falciparum (assay: GSK_TCMDC: Inhibition of Plasmodium falciparum 3D7 in whole red blood cells, using parasite LDH activity as an index of growth. Test compounds present at 2uM).
Format: functional

Structure (SMILES) | Inhibition
COc1ccc(-c2ccc(S(=O)(=O)Nc3cc4c(cc3OC(C)C)CCN(C)CC4)cc2)cc1.Cl | 98%
CN(C(=O)Nc1ccc(C(F)(F)F)cc1)C1CCN(CCCCCNC(=O)/C=C/c2ccc(Cl)c(Cl)c2)CC1 | 100%
CN(C)c1ccc(-c2ccc(C(=O)NC3CCN(Cc4ccccc4F)CC3)s2)cc1.O=C(O)C(F)(F)F | 88%
Cc1ccccc1C1CCN(c2ncc(C(=O)NC3CC3)cc2Cl)CC1.O=C(O)C(F)(F)F | 96%
COc1cc2ccccc2cc1OCCCN1CCN(CC(c2ccc(F)cc2)N2CCN(C(C)C)CC2)CC1.Cl (stereo unspecified) | 100%
COc1cc(F)c2ncc(F)c(CCN3C[C@H](CNCc4ccc5c(n4)NC(=O)CS5)[C@H](O)C3)c2c1.Cl | 91%
CCCCOc1ccc(-n2c(Nc3ccccc3)nc3cc(S(N)(=O)=O)ccc32)cc1 | 90%
O=C(Nc1ccc(-c2cccc(-c3nc4cc(C(F)(F)F)ccc4[nH]3)c2)cc1)Nc1ccc(F)c(F)c1F | 99%
CCS(=O)(=O)c1ccc(-c2cnc3[nH]cc(-c4ccc(N)cc4)c3c2)cc1 | 92%
CCC(C)(C)c1ccc(OCCCC(=O)Nc2ccc(Cl)c([N+](=O)[O-])c2)c(C(C)(C)CC)c1 | 92%
CC(C)(C)C1CC(=O)CC2C(=O)N(c3ccc(Br)cc3)C(=O)C21 (stereo unspecified) | 94%
CC(=O)Nc1ccc(C(=O)Nc2cccc(-c3ccc(-c4nc5ccccc5[nH]4)s3)c2)cn1 | 100%
COc1ccc(CCNCCCCCCNCCCc2ccc(Cl)cc2)cc1OC.Cl | 96%
Clc1ccc(Nc2nc3ccc(Cl)cc3nc2Nc2ccc(Cl)cc2)cc1 | 99%
Cc1cc2ccc(/C=C/C(=O)NC3CCC(CCN4CCc5ccc(C#N)cc5CC4)CC3)cc2[nH]1.Cl (stereo unspecified) | 84%
O=C(Nc1cc(Cl)cc(Cl)c1)c1cc(Cl)c(=O)n(Cc2ccc(Cl)cc2)c1 | 89%
COc1ccc(C=NN=c2cc(C)[nH]c3ccc(C)cc23)c2ccccc12.Cl | 94%
N#Cc1ccc(-c2nc(CO)c(C(=O)NCCCCN3CCC(c4ccc5c(c4OCC(N)=O)CCCC5)CC3)s2)cc1 | 92%

Structure (SMILES) | Inhibition
CN(C)CCOc1cccc(NC(=O)Nc2ccc(-c3ccccc3)cc2)c1.O=C(O)C(F)(F)F | 90%
CCN(CC)CCN(Cc1ccc(-c2ccc(C(F)(F)F)cc2)cc1)C(=O)Cn1c(SCc2ccc(F)c(F)c2F)nc(=O)c2c1CCC2.O=C(O)C(O)C(O)C(=O)O | 91%
O=C(Nc1ccccc1)c1nn(CCCN2CCC(N3CCCC3)CC2)cc1-c1ccc(Cl)c(Cl)c1 | 100%
CN(C)CCCNc1ncnc2c1[nH]c1ccc(Br)cc12 | 100%
Cc1cc(OCC2CCN(c3ccc(C(=O)NC4CC4)cn3)CC2)ccc1F | 94%
CCN(CC)CCNc1ccc(Nc2ccnc3cc4ccccc4cc23)cc1 | 100%
NC(=O)c1cccc(C(=O)Nc2cccc(-c3cccc(-c4nc5cc(F)ccc5[nH]4)c3)c2)c1 | 100%
O=C(Nc1cccc(-c2cccc(-c3nc4cc(C(F)(F)F)ccc4[nH]3)c2)c1)c1ccncc1 | 100%
Cc1cccc2nc(-c3cccc(-c4cccc(NC(=O)c5cnccc5C(F)(F)F)c4)c3)[nH]c12 | 98%
CCCCCCN1CCN(Cc2cccc(NC(=O)c3cc4ccccc4s3)c2)CC1.O=C(O)C(F)(F)F | 93%
CCN(CCO)CCc1cccc(Nc2nccc(-c3c(-c4ccc(NC(=O)C(C)(C)C)cc4)nn4ccccc34)n2)c1.Cl | 100%
CN(CCCNC(=S)NC12CC3CC(CC(C3)C1)C2)CCCNc1ccnc2cc(Cl)ccc12 | 100%
COc1ccc2nc3cc(Cl)ccc3c(NCCNCC(O)CO)c2n1.Cl (stereo unspecified) | 100%
N#Cc1cccc(CN2CCCN(Cc3ccc(C(=O)Nc4ccc(Cl)cc4)cc3)CC2)c1.O=C(O)C(F)(F)F | 98%
O=C(CCc1c[nH]cn1)Nc1ccc(-c2ccc(-c3nc4cc(F)ccc4[nH]3)cc2)cc1 | 99%
COc1ccccc1C1CCN(C2CCC(NC(=O)/C=C/c3ccc(F)c(F)c3)CC2)CC1 (stereo unspecified) | 94%
Cc1cccc2[nH]cc(C3CCN(CCC4CCN(C(=O)/C=C/c5ccc(Cl)c(Cl)c5)CC4)CC3)c12 | 91%
COC(=O)[C@@H](NC(=O)[C@@H](Nc1ccc(C#N)c2ccccc12)C(C)(C)C)c1ccc(O)cc1 | 100%
